Reference: PubChem BioAssay (Tox21)
Results filed as inconclusive are left out. Calls of active or inactive are those of the source. Unless noted, the call rests on the fitted dose curve.

Experiments:
[1] = Nuclear factor erythroid 2-related factor 2/antioxidant responsive element (Nrf2/ARE) small molecule agonists: qHTS cell viability counter screen in human keratinocytes (AID 1919968; active means well fitted curve in the direction sought with a large enough effect in the repeat runs; an effect the other way counts as inactive or inconclusive; further: nearly all actives have a fitted effect of over 55% in size; further: potency means the concentration at half of the fitted maximal effect)
Summary of the method: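 KeratinoSens HaCaT cells, 1,500/well, preincubated 5 h, then exposed to compounds in DMSO for 23 h at 37 C/5% CO2. Viability read as CellTiter-Fluor fluorescence after 1 h, in the same wells as the ARE-luciferase read.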

[2] = Nuclear factor erythroid 2-related factor 2/antioxidant responsive element (Nrf2/ARE) small molecule agonists: luciferase reporter gene qHTS assay in human keratinocytes (AID 1919969); further: nearly all actives have a fitted effect of over 35% in size
[3] = target: Gonadotropin-releasing hormone receptor (Homo sapiens) (UniProt P30968); assay: Human gonadotropin-releasing hormone receptor (GnRHR) small molecule agonists, calcium flux assay in GnRHR-HEK293 cells (AID 1920063); further: nearly all actives have a fitted effect of over 35% in size
Summary of the method: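 HEK293 cells stably expressing human GnRHR were dye-loaded for 1 h at 37 C. Compound was added in agonist mode and fluorescence (Ex/Em 480/540) recorded kinetically for 3 min. Fifteen concentrations, triplicates.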

[4] = target: KiSS-1 receptor (Homo sapiens) (UniProt Q969F8); assay: Human kisspeptin (KISS1R) small molecule agonists, calcium flux assay in KISS1R-HEK293 cells (AID 1920064; active means well fitted curve in the direction sought with a large enough effect in the repeat runs; an effect the other way counts as inactive or inconclusive)
Summary of the method: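 HEK293 cells stably expressing human KISS1R were loaded with calcium dye for 1 h at 37 C, then given compound; fluorescence (Ex/Em 480/540) was read kinetically for 3 min. Fifteen concentrations, triplicate.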

[5] = G protein-coupled receptor (GPCR) small molecule agonists, calcium flux assay: HEK293 wild type cell line counter screen (AID 1920065)
Summary of the method: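 Wild-type HEK293 cells plated 18 h, loaded with calcium dye 1 h at 37 C, then compounds added in agonist mode (ATP as positive control). Kinetic fluorescence Ex/Em 480/540 recorded 3 min at 1 sec intervals; 15 concentrations, triplicate.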

[6] = p53 small molecule agonists, cell-based qHTS assay with human liver microsomes (AID 1963577)
Summary of the method: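 p53RE-bla reporter cells were pre-incubated 5 h at 37 C, then treated with compounds plus human liver microsomes (0.5 mg/mL final) and NADPH (0.5 mg/mL final) for 16 h at 37 C. Beta-lactamase activity was read by LiveBLAzer fluorescence after 2 h at room temperature.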

[7] = p53 small molecule agonists, cell-based qHTS assay with rat liver microsomes (AID 1963578)
Summary of the method: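 p53RE-bla cells were exposed to compounds together with rat liver microsomes (0.5 mg/mL final) and NADPH (0.5 mg/mL final) for 16 h at 37 C, then read by LiveBLAzer beta-lactamase fluorescence after 2 h at room temperature.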

[8] = p53 small molecule agonists, cell-based qHTS assay with human liver microsomes: qHTS cell viability counter screen (AID 1963579); further: nearly all actives have a fitted effect of over 45% in size
Summary of the method: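 p53RE-bla cells (4,000/well) were pre-incubated 5 h at 37 C, then given compounds in DMSO plus human liver microsomes (0.5 mg/mL final) and NADPH (0.5 mg/mL final) for 16 h at 37 C. Viability was read by CellTiter-Glo luminescence.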

[9] = p53 small molecule agonists, cell-based qHTS assay: qHTS cell viability counter screen (AID 1963581); further: nearly all actives have a fitted effect of over 45% in size
Summary of the method: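 p53RE-bla HCT-116 cells, compounds added 5 h after plating and incubated 16 h at 37 C. Cytotoxicity measured in the same wells as intracellular ATP by CellTiter-Glo luminescence after 30 min at room temperature.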

[10] = p53 small molecule agonists, cell-based qHTS assay (AID 1963582; active means well fitted activation curve with a large enough effect in the signal ratio in the repeat runs, not every such curve was filed as active; the % refers to the signal ratio)
Summary of the method: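 p53RE-bla reporter cells, compounds added in DMSO after 5 h plating, incubated 16 h at 37 C. Beta-lactamase read via 2 h room-temperature LiveBLAzer B/G FRET substrate, fluorescence intensity.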

[11] = target: 5-hydroxytryptamine receptor 2A (Homo sapiens) (UniProt P28223); assay: 5-hydroxytryptamine receptor 2A (HTR2A) small molecule antagonists, cell-based qHTS assay (AID 1963586); further: nearly all actives have a fitted effect of over 45% in size
Summary of the method: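 Antagonist-mode intracellular calcium assay: DOI (4 nM) added after 5 min compound pre-incubation at room temperature to dye-loaded HTR2A-CHO cells. Fluorescence followed for 3 min, sampled every second.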

[12] = target: 5-hydroxytryptamine receptor 2A (Homo sapiens) (UniProt P28223); assay: 5-hydroxytryptamine receptor 2A (HTR2A) small molecule agonists, cell-based qHTS assay (AID 1963587); further: nearly all actives have a fitted effect of over 30% in size
Summary of the method: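 CHO cells stably expressing human HTR2A, plated 18 h, loaded with calcium dye 1 h at 37 C. Agonist mode: compounds added and intracellular calcium fluorescence recorded kinetically for 2 min at 1 sec intervals.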

[13] = target: Muscarinic acetylcholine receptor M1 (Homo sapiens) (UniProt P11229); assay: Cholinergic receptor muscarinic 1 (CHRM1) small molecule antagonists, cell-based qHTS assay (AID 1963588); further: nearly all actives have a fitted effect of over 40% in size
Summary of the method: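 CHRM1-CHO calcium-flux assay, antagonist mode. Cells were seeded 18 h, dye-loaded 1 h at 37 C and given compound for 5 min at RT, then acetylcholine was added at 50nM. FDSS fluorescence was read 3 min; 15 concentrations, three runs.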

[14] = target: Muscarinic acetylcholine receptor M1 (Homo sapiens) (UniProt P11229); assay: Cholinergic receptor muscarinic 1 (CHRM1) small molecule agonists, cell-based qHTS assay (AID 1963589); further: nearly all actives have a fitted effect of over 35% in size
Summary of the method: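 CHO cells stably expressing human CHRM1 were loaded with calcium dye for 1 h at 37 C, then compound was added in agonist mode. Intracellular calcium fluorescence was followed kinetically at 1 s intervals. Fifteen concentrations were tested in three independent runs.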

[15] = cAMP Responsive Elements (CRE) small molecule agonists, cell-based qHTS assay (AID 1963590)
Summary of the method: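 CRE-bla HEK 293T cells, 2,000/well in DMEM with 10% dialyzed FBS and 25 mM HEPES, pre-incubated 18 h at 37 C, then exposed to compound 3 h at 37 C. Beta-lactamase reporter read with LiveBLAzer B/G FRET substrate after 2 h at room temperature.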

[16] = cAMP Responsive Elements (CRE) small molecule antagonists, cell-based qHTS assay (AID 1963591; active means well fitted inhibition curve with a large enough effect in the signal ratio in the repeat runs, not every such curve was filed as active; the % refers to the signal ratio)
Summary of the method: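 CRE-bla HEK293T cells plated 18 h, then given compound plus NKH477 at 0.25 uM final for 3 h at 37C. Beta-lactamase reporter read with LiveBLAzer B/G FRET substrate after 2 h at room temperature.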

[17] = target: Beta-2 adrenergic receptor (Homo sapiens) (UniProt P07550); assay: Adrenergic beta2 receptor (ADRB2) small molecule antagonists, cell-based qHTS assay (AID 1963592); further: series mostly up to about 92 µM; nearly all actives have a fitted effect of over 50% in size
Summary of the method: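 Cells (CHO, stable ADRB2 overexpression) incubated 18-20hr at 37C; compounds added from DMSO; agonist mix (1nM isoproterenol, 100uM IBMX, 25uM Ro-20-1724) added; 0.5hr RT; d2-cAMP and anti-cAMP-cryptate added; 1hr RT; 665/615 nm read.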

[18] = target: D(2) dopamine receptor (Homo sapiens) (UniProt P14416); assay: Dopamine D2 receptor (DRD2) small molecule agonists, cell-based qHTS assay (AID 1963594); further: nearly all actives have a fitted effect of over 35% in size
Summary of the method: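 HEK293 cells stably expressing human DRD2, pre-treated with PDE inhibitor Ro20-1724 (0.1 mM final) and compound 10 min at room temperature, then stimulated with NKH477 (200nM […]) for 30 min. cAMP read by HTRF (665/620 nm).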

[19] = target: D(2) dopamine receptor (Homo sapiens) (UniProt P14416); assay: Dopamine D2 receptor (DRD2) small molecule antagonists, cell-based qHTS assay (AID 1963595; active means well fitted inhibition curve with a large enough effect in the signal ratio in the repeat runs, with a control signal flat; the % refers to the signal ratio)
Summary of the method: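 Antagonist mode in DRD2-HEK293 cells: after compound addition with 0.1 mM Ro20-1724, cells received quinpirole (12 nM) and NKH477 (200 nM) for 30 min at room temperature; HTRF cAMP read after 1 h detection.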

[20] = target: Beta-2 adrenergic receptor (Homo sapiens) (UniProt P07550); assay: Adrenergic beta2 receptor (ADRB2) small molecule agonists, cell-based qHTS assay (AID 1963593);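 further: CHO cells stably overexpressing human ADRB2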
Summary of the method: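 CHO cells stably over-expressing ADRB2 were plated overnight at 37C, then dosed with compounds plus a stimulation mix containing 100uM IBMX and 25uM Ro-20-1724 for 0.5hr at room temperature. cAMP was measured by HTRF competition, 1hr.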

Measured: Potency

Chain of Gonadotropin-releasing hormone receptor (Homo sapiens) (P30968 whole entry, looked up): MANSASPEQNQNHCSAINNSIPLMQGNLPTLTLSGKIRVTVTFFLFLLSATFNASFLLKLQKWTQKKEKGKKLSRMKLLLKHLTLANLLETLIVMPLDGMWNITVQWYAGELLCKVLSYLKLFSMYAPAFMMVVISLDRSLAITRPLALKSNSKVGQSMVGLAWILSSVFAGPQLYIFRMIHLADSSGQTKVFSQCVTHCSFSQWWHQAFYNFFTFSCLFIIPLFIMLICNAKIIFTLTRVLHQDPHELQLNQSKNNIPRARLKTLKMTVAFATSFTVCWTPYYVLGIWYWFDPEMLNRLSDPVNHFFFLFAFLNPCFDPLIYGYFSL
Chain of Beta-2 adrenergic receptor (Homo sapiens) (P07550 whole entry, looked up): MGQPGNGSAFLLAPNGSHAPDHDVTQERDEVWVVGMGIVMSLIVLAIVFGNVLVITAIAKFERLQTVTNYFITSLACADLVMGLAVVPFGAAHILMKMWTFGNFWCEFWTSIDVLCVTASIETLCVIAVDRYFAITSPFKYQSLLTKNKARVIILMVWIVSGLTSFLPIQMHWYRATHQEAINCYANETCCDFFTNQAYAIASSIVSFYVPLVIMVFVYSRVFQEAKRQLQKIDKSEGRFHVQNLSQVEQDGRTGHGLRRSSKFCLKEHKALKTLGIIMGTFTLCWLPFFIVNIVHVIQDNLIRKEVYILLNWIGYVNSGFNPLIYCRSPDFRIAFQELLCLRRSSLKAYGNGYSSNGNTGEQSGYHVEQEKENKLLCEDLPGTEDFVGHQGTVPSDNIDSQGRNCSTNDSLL
Chain of Muscarinic acetylcholine receptor M1 (Homo sapiens) (P11229 whole entry, looked up): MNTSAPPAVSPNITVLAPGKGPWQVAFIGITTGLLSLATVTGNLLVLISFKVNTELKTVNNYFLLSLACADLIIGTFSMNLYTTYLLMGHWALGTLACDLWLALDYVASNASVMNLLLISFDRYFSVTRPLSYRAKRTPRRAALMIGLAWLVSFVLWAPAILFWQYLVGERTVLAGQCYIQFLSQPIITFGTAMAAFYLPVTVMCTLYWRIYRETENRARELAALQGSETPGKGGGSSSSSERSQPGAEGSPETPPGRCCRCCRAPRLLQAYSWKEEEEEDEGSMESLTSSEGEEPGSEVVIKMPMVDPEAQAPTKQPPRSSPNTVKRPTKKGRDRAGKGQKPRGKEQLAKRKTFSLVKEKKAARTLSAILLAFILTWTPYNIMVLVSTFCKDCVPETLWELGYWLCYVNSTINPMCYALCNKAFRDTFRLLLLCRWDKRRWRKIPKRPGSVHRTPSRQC
Chain of D(2) dopamine receptor (Homo sapiens) (P14416 whole entry, looked up): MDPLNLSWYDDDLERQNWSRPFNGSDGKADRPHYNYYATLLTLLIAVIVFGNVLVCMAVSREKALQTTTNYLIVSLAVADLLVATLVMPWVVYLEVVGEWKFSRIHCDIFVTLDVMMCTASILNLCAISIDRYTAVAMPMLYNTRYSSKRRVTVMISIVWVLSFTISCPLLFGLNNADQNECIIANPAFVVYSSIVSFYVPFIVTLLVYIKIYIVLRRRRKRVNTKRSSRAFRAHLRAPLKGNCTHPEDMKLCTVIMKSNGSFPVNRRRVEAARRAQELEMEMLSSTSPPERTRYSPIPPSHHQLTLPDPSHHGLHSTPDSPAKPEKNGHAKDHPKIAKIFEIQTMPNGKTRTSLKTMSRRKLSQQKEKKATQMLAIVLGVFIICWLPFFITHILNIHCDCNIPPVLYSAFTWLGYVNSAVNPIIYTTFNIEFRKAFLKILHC
Chain of KiSS-1 receptor (Homo sapiens) (Q969F8 whole entry, looked up): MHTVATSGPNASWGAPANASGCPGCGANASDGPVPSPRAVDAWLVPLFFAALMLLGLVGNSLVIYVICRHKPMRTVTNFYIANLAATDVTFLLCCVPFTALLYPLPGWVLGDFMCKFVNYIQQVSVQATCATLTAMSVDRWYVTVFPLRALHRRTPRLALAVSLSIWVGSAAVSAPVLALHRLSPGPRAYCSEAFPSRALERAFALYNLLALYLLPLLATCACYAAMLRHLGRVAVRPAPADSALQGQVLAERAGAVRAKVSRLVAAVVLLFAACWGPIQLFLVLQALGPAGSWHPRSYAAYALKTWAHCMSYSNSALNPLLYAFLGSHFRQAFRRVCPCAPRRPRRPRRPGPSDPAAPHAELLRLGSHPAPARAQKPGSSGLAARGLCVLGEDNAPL
Chain of 5-hydroxytryptamine receptor 2A (Homo sapiens) (P28223 whole entry, looked up): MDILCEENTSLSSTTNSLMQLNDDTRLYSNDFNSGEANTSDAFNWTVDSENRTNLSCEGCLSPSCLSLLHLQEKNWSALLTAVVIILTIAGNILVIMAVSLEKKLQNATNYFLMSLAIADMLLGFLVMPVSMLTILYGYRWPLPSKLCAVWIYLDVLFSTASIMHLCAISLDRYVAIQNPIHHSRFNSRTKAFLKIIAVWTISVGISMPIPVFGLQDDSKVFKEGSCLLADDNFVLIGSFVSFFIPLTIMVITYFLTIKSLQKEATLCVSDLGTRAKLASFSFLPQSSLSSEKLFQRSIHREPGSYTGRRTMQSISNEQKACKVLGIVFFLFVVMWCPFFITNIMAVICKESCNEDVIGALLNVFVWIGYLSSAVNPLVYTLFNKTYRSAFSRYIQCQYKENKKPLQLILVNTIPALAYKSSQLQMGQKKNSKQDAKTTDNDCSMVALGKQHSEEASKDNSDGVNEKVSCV

Cc1cc(C)c(S(=O)(=O)O)cc1N=Nc1cc(S(=O)(=O)O)c2ccccc2c1O
active: [1] 30.6 µM
not listed: [17] | [18] | [19] | [20]
inactive: all other assays above

C=C(C)C(=O)OCCCCCCCC(C)C
not listed: [20]
inactive: all other assays above

Cc1c(O)cccc1C(=O)N[C@@H](CSc1ccccc1)[C@H](O)CN1C[C@H]2CCCC[C@H]2C[C@H]1C(=O)NC(C)(C)C
inactive: [2] | [3] | [4] | [5] | [6] | [7] | [8] | [18] | [19]
active: [1] 11.9 µM

O=C(O)/C=C/c1cnc[nH]1
not listed: [20]
inactive: all other assays above

CN1CCCC1
inactive: all assays above

CC(=O)OCCc1ccccc1
inactive: all assays above

NC(=O)Cc1cccc2ccccc12
not listed: [19] | [20]
inactive: all other assays above

Cc1ccc(-c2ccccc2C#N)cc1
not listed: [18]
inactive: all other assays above

O=C(O)c1ccco1
not listed: [20]
inactive: all other assays above

Oc1ccccc1O
not listed: [9] | [10] | [11] | [12] | [13] | [14] | [17] | [20]
inactive: all other assays above

CC1=CCC(O)(C(C)C)CC1 (centres undefined)
inactive: all assays above

CC1(C)CO[C@@H](CC(=O)O)CN1
inactive: all assays above

CCc1occc(=O)c1O
inactive: all assays above

Cc1ccc(C)o1
not listed: [20]
inactive: all other assays above

OCCc1ccccn1
not listed: [19] | [20]
inactive: all other assays above
